Screens: PubChem BioAssay, National Center for Advancing Translational Sciences (NCATS)
The list is not random: actives were taken first. Their share in the collection is about 9.3%.
ELG1 DNA repair: ELG1-dependent DNA repair inhibition; HEK293T ELG1-luciferase reporter, luminescence, 16 h; DNA damage induced by 5-fluorouridine; AID 504467; 2.3% of 330,000 active; Potency, µM (doses to about 46.1 µM), for inactives: at the top dose activity change, negative = inhibition, hits mostly inhibitors; further: on the % scale 0 is the no-effect control and ±100 the full control effect; nearly all actives have a fitted effect of over 55% in size
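Overnight (16 hr) co-exposure of 2,000 cells/well to 5-fluorouridine and compound at 37 °C preceded detection. Luciferase was quantified via ONE-Glo luminescence; loss of signal denotes inhibition.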
Rab9 prom act: activates the Rab9 promoter | Huh7 Rab9 promoter-luciferase reporter, luminescence, 24 h | Potency, µM (series often up to 9.22 µM), for the others: top-dose activation, negative = inhibition, usual class: activators | 2.8% of 320,000 active | AID 485297; further: % of control where 0% means no effect; nearly all actives have a fitted effect of over 60% in size
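Luciferase signal after 10 min detection reagent at ambient indicates Rab9 promoter upregulation; stably transfected Huh7 cells were treated 24 h with compound in DMSO at 37 °C, 5% CO2.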
FLuc modulator: counter-screen for miR-21 project: firefly luciferase inhibitors or activators | P08659 | purified FLuc, Km substrates, luminescence inhibition | Potency, µM (series often up to 57.5 µM), without a hit: at the highest dose activity change, negative = inhibition, usual class: inhibitors | 6.9% of 360,000 active | AID 588342;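 further: plate controls were vehicle for no effect and reference inhibitor for full effect; nearly all actives have a fitted effect of over 55% in size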
Target sequence (P08659 whole entry, looked up): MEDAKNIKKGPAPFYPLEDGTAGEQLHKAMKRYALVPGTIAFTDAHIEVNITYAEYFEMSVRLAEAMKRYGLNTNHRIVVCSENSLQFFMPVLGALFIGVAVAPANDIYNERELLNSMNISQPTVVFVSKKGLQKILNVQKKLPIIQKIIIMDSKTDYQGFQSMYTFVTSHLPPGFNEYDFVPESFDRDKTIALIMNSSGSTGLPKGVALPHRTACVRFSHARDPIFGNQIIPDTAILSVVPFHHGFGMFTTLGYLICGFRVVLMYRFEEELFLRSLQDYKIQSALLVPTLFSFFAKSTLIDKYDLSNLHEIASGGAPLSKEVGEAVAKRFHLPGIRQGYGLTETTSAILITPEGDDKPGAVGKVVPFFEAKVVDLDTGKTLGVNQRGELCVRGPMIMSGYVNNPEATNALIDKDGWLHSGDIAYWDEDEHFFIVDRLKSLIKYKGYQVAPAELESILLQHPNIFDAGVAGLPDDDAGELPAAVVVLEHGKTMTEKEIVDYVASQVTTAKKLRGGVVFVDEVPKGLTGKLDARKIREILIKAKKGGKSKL
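Purified P. pyralis luciferase, 10 nM final, with Km-level 10 uM D-luciferin and 10 uM ATP in 50 mM Tris acetate pH 7.5, 10 mM Mg acetate, 0.01% Tween-20, 0.05% BSA; 6-point qHTS titration about 60 µM downward; luminescence read.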
SMN2 splice up: increases expression of the SMN2 splice variant; HEK293 SMN2-luciferase splicing reporter, luminescence, 30-36 h; Potency, µM (highest dose often 46.1 µM), without a hit: at the top dose activity change, positive = activation, usual class: activators; 2.8% of 210,000 active; further: % of control where 0% means no effect; nearly all actives have a fitted effect of over 55% in size
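HEK293 cells carry an SMN2 […]–luciferase reporter in which exon 7 inclusion puts luciferase in frame. Cells were plated 10-12 h before compound addition, then incubated 30-36 h at 37C. ONE-Glo luminescence was read; sodium butyrate at 4.5 mM final served as control.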
NPC1 promoter act: NPC1 promoter activation | AID 485313 | Potency, µM (highest dose often 9.22 µM), for the others: at the highest dose activation, hits mostly activators | Huh7 NPC1 promoter luciferase reporter, 24 h | 2.4% of 320,000 active; further: % of control where 0% means no effect; nearly all actives have a fitted effect of over 60% in size
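Compounds in DMSO were transferred onto Huh7 NPC1-luciferase reporter cells pre-incubated 2 h; after 24 h at 37 °C, Amplite reagent was dispensed and luminescence recorded 10 min later.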
ELG1 genotox: genotoxicity induction in ELG1-luciferase HEK293T cells; HEK293T ELG1-luciferase reporter, luminescence, 16 h; Potency, µM (titrated, usually from 46 µM), inactives show at the top dose activity change, positive = activation, most hits filed as activators; 1.3% of 330,000 active; AID 504466; further: % of control where 0% means no effect; nearly all actives have a fitted effect of over 60% in size
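HEK293T cells expressing luciferase-tagged ELG1 were exposed to compound or DMSO vehicle for 16 hr at 37 °C and 5% CO2. Luciferase activity was then measured with ONE-Glo after 30 min at room temperature.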
Active calls of the source: *; u = inconclusive; x = no result given; [ ] = dose if it differs, or a comment. The call rests on the fitted dose curve; in most records, active means well fitted curve in the direction sought with a large enough effect; inconclusive means small, poorly fitted or top-dose-only effect, or another doubt; inactive means no such curve, though single readings can be large; an effect the other way counts as inactive or inconclusive. Potency means the concentration at half of the fitted maximal effect.

SMILES | ELG1 DNA repair | Rab9 prom act | FLuc modulator | SMN2 splice up | NPC1 promoter act | ELG1 genotox
S=C(Nc1ccc(Cl)cc1)N1CCN(Cc2ccccc2)CC1 | -3% | 2% | 19µM* | -10% | -3% | -3%
CCOc1ccc(Nc2nc(-c3cccnc3)cs2)cc1 | u | 2.2µM* | u | x | 2.2µM* | u
Cc1ccc(CNC(=O)c2cc(S(=O)(=O)N3CCCC(C)C3)cn2C)cc1 (configuration not stated) | x | x | 7% | x | x | x
CCN(CC)S(=O)(=O)c1cccc(-c2nnc(SCCOc3ccc(Cl)cc3)o2)c1 | 21µM* | 8% | 2% | -41% | -4% | -9%
N#C/C(=C\c1cccc([N+](=O)[O-])c1)C(=O)Nc1cccnc1 | 3% | -1% | -5% | -5% | 0% | 3%
COc1cc(C(=O)OCC(=O)Nc2c(F)cccc2F)cc(OC)c1C | 19% | 4% | -3% | -7% | -5% | 5%
COc1cccc(C(=O)c2cn(CC(=O)NCc3ccco3)c3nc(C)ccc3c2=O)c1 | 4% | 1% | -1% | x | 2% | -3%
COc1ccccc1/C=C1\SC(N2CCC(C)CC2)=NC1=O | 0% | 5% | 12µM* | x | -29% | u
COc1ccc2cc3cc(C(=O)NCCCN4CCc5ccccc5C4)sc3nc2c1 | u | 4.5µM* | 9.5µM* | 16µM* | u | 7%
Cc1ccccc1NC(=O)c1c(NC(=O)c2ccccc2)sc2c1CCC2 | x | x | u | -17% | x | x
COC(=O)[C@@]1(Cc2ccccc2)[C@@H]2[C@@H](CC(=O)[C@H]2CC(=O)C(=O)N(C)C)CN1C(=O)c1ccccc1 | x | x | x | -5% | x | x
Cc1ccc(C)c(CNC(=O)c2ccc3c(c2)nc2n3CCOC2)c1 | x | x | 5% | x | x | x
Cc1nc2cc(NC(=O)C3COc4ccccc4O3)ccc2s1 (configuration not stated) | u | u | 12µM* | x | u | u
N#Cc1ccc(NC(=O)CNc2cc(S(=O)(=O)N3CCOCC3)ccc2NCC2CCCO2)cc1 (configuration not stated) | 8.2µM* | 1% | -5% | -6% | -1% | -2%
COc1ccccc1-c1cc(C(=O)Nc2cc(OC)c(OC)c(OC)c2)no1 | x | x | -19% | -32% | x | x
Clc1ccc(OCc2nc(-c3ccncc3)no2)c(Cl)c1 | u | 0.63µM* | 2.1µM* | 16µM* | 0.89µM* | 7.3µM*
Cc1ccc(NC(=O)c2oc3ccc4c(c3c2C)C(=O)CC(C)(C)O4)c(C)c1 | x | x | 4.3µM* | x | x | x
CS(=O)(=O)N1CCC2(CCN(C(c3ccccc3)c3ccccc3)CC2)CC1 | x | x | x | -16% | x | x
O=C(NCCCCCCNC(=O)c1ccccc1O)c1ccccc1O | 10µM* | 3% | -11% | x | 1% | -12%
Cc1ccc(N2NC(=O)/C(=C/c3ccc(-c4ccc(Cl)c(C(=O)O)c4)o3)C2=O)cc1 | 4% | -3% | 11µM* | 9% | 0% | 0%
O=C(Nc1cnc2ccccc2c1)c1cccc(-n2cnnn2)c1 | u | 4.5µM* | 24µM* | u | 4µM* | 10%
C/C(=N/NC(=O)c1ccc(Br)s1)c1ccncc1 | u | 23% | u | x | u | 10%
O=C(N/N=C/C1CC=CCC1)c1cc(Br)ccc1O (configuration not stated) | u | 1% | 13µM* | 6% | -1% | 1%
COC(=O)c1cc2oc(C)cc2n1Cc1ccccc1Cl | x | x | -5% | 10% | x | x
COc1ccc(-c2csc(NC(=O)CSCc3c(C)noc3C)n2)cc1OC | 12µM* | 12% | -8% | x | 0% | -13%
SMILES | ELG1 DNA repair | Rab9 prom act | FLuc modulator | SMN2 splice up | NPC1 promoter act | ELG1 genotox
O=C(NC(=S)N1CCOCC1)c1ccc(F)cc1 | 9% | 4% | 2% | x | 2% | 7%
COc1ccc2nc(/N=C/c3c(C)[nH]n(-c4ccc(C)cc4C)c3=O)sc2c1 | u | 17% | 27µM* | 18% | 0% | 9%
CC1=NN(c2ccccc2)C(=O)/C1=C/c1cccc(C)c1 | 3% | 1% | 24µM* | x | -4% | 7%
CCC(=O)c1cc(F)c(N2CCN(S(=O)(=O)c3ccc(C)cc3)CC2)cc1C | u | -1% | 5% | -12% | 0% | -19%
Cc1ccccc1Nc1nc(N)nc(CSc2ccc(F)cc2)n1 | u | 3.2µM* | 11µM* | x | 2.5µM* | 8.2µM*
CCOC(=O)C1CCN(C2=NC(=O)/C(=C/c3ccc(Cl)cc3)S2)CC1 | -9% | -2% | u | x | -2% | -2%
CC(Oc1ccc(Br)cc1)C(=O)NCc1ccccn1 (configuration not stated) | 15% | -10% | 3% | 0% | -7% | 5%
N#C/C(=C\c1ccc(Cl)cc1)c1nc2ncccc2[nH]1 | u | 2% | 3µM* | 3% | -2% | 16%
COc1ccccc1N1CCN(C(=O)CCn2cnc3onc(-c4ccc(F)cc4)c3c2=O)CC1 | x | x | -6% | x | x | x
COc1ccccc1C(=O)Nc1ccccc1N1CCCCC1 | u | -7% | -7% | x | -6% | 0%
COCCn1c(C)cc(C(=O)COC(=O)C23CC4CC(CC(O)(C4)C2)C3)c1C | u | 0.35µM* | 1.5µM* | u | 0.35µM* | u
CCOC(=O)/C=C/C(=O)N1CCc2ccccc21 | u | 4% | 11µM* | -6% | 0% | 1%
COc1ccc2[nH]c(=O)c(CN(Cc3cccs3)C(=S)NCC3CCCO3)cc2c1 (configuration not stated) | 23µM* | -5% | 0% | x | 0% | -10%
Cc1nc(NC(=O)C2CC2)sc1C(=O)Nc1ccccc1Cl | u | 2.5µM* | u | x | 3.5µM* | 13%
CCOC(=O)c1c(C)[nH]c(C(=O)COC(=O)c2ccc(O)cc2)c1C | 14% | 30% | -15% | x | 16% | 5%
Cc1cccc(N=C2NN=C(c3ccc4c(c3)OCCO4)CS2)c1 | u | 2.8µM* | 1.2µM* | -3% | 2.8µM* | u
Cc1ccccc1Cc1c(C)nc2nc(SCC(=O)NCCc3ccc(Cl)cc3)nn2c1C | x | x | -15% | 11% | x | x
CC(=O)c1ccc(S(=O)(=O)Nc2cccc(-c3ccc(N4CCCCCC4)nn3)c2)cc1 | x | x | 4.8µM* | x | x | x
COc1cc(NC(=O)CSc2ncc(S(=O)(=O)c3ccc(Br)cc3)c(=O)[nH]2)cc(OC)c1 | x | x | u | -9% | x | x
Cc1ccc(C(=O)Nn2c(C)nc3ccccc3c2=O)cc1C | -7% | -4% | -8% | x | 1% | -4%
CN(C)C=Nc1ccc2nn(-c3ccccc3)nc2c1 | u | 1µM* | 5.4µM* | 5µM* | 2.8µM* | u
Cc1ccc(S(=O)(=O)N2CCCc3cc(NC(=O)c4c(F)cccc4F)ccc32)cc1 | 23µM* | 0% | -1% | x | -4% | -2%
O=C(c1c[nH]c2ccccc12)N1CCN(c2ccccc2)CC1 | 4% | 14% | -16% | 14% | -1% | -5%
CN(C)c1ccc(NC(=O)c2cnsn2)cc1 | u | u | 3µM* | x | u | u
O=C(NCc1ccccn1)Nc1ccccc1Cl | u | 22% | -8% | x | 14% | u
